Data on 30 molecules can be found in PubChem BioAssay (Tox21).

Structures are written as SMILES. Values joined by “and” are separate entries in the source; they are usually repeats but may differ in a detail not shown here. Identical values can stand only once. Results filed as inconclusive are left out. Some structures have more than one record in an assay (separate samples or runs), and their calls can disagree. Active and inactive are the calls of the source. The call rests on the fitted dose curve; in most records, active means well fitted curve in the direction sought with a large enough effect in the repeat runs; inconclusive means weak or mixed curves; inactive means no such curve, though single readings can be large; an effect the other way counts as inactive or inconclusive.

Assay [1] deals with Cytochrome P450 2C19 (Homo sapiens) (UniProt P33261). Put plainly: Cytochrome P450 Family 2 Subfamily C Member 19 (CYP2C19) small molecule antagonists: luciferase reporter qHTS assay (AID 1671197). Further: nearly all actives have a fitted effect of over 65% in size. Further: potency means the concentration at half of the fitted maximal effect. Summed up: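 Luminescent readout of CYP2C19 activity: luciferin product detected 20 min after adding detection reagent. Before that, compound and enzyme-substrate mix preincubated 10 min at room temperature; NADPH-regenerating system started a 1 h, 37C reaction. Ketoconazole as positive control.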
Cytochrome P450 2C19 (Homo sapiens), sequence (P33261 whole entry, looked up): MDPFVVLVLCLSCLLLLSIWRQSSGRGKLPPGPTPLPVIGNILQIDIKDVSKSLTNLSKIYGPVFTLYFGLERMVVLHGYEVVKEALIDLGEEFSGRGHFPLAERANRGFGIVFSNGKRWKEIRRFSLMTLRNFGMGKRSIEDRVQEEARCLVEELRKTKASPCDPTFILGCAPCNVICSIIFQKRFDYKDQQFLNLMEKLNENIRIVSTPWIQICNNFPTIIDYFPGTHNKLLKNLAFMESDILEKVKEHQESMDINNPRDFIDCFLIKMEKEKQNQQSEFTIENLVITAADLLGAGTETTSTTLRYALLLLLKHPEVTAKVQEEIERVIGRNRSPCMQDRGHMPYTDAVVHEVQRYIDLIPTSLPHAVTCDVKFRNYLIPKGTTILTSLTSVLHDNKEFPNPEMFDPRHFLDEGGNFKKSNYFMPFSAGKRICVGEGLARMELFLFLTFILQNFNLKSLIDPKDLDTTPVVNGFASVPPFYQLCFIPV

In assay [2] the target is Cytochrome P450 2C9 (Homo sapiens) (UniProt P11712). Description: Cytochrome P450 Family 2 Subfamily C Member 9 (CYP2C9) small molecule antagonists: luciferase reporter qHTS assay (AID 1671198). Further: nearly all actives have a fitted effect of over 50% in size. Further: potency means the concentration at half of the fitted maximal effect. Summed up: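 Enzyme-substrate mix preincubated with compound 10 min at room temperature; reaction started with NADPH regeneration solution, 1 h 37C. Luminescent luciferin product read after 20 min detection reagent.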
Cytochrome P450 2C9 (Homo sapiens), sequence (P11712 whole entry, looked up): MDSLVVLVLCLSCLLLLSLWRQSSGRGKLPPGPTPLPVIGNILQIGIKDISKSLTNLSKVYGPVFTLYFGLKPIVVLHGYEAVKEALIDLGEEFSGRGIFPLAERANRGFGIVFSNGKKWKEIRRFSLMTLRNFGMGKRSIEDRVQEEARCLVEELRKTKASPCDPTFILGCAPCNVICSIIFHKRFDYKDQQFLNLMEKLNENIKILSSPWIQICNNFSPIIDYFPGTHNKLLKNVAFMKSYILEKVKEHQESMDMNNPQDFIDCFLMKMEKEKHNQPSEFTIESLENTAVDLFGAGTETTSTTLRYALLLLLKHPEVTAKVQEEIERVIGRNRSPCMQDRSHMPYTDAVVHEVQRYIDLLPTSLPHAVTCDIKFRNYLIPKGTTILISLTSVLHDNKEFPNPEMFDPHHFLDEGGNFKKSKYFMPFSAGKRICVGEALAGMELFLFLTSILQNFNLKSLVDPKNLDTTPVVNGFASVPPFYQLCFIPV

For assay [3], the target named is Cytochrome P450 1A2 (Homo sapiens) (UniProt P05177). Description: Cytochrome P450 Family 1 Subfamily A Member 2 (CYP1A2) small molecule antagonists: luciferase reporter qHTS assay (AID 1671199). Further: nearly all actives have a fitted effect of over 50% in size. Further: potency means the concentration at half of the fitted maximal effect. Summed up:
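Read-out is luminescence from luciferin detection reagent (20 min) proportional to CYP1A2 activity; compounds in DMSO preincubated 10 min with enzyme and proluciferin substrate, then NADPH regeneration solution, 1 h, room temperature.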
For orientation: A reporter such as luciferase makes a cellular process visible.

Assay [4] deals with Voltage-gated inwardly rectifying potassium channel KCNH2 (Homo sapiens) (UniProt Q12809). Description: Human Ether-a-go-go-Related Gene (hERG) channel small molecule antagonists: fluorescence cell-based qHTS assay (AID 1671200).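 Further: hERG-expressing U2OS cells given a thallium stimulus after FluxOR II dye loading; series mostly up to about 77 µM; nearly all actives have a fitted effect of over 50% in size.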 Summed up: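 hERG-U2OS cells plated overnight at 37 C, loaded with FluxOR II dye 1 h at RT in dark; after 10 min, thallium stimulus added. Fluorescence (480/540 nm) read kinetically for 2 min at 1 s intervals.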
Voltage-gated inwardly rectifying potassium channel KCNH2 (Homo sapiens), sequence (Q12809 whole entry, looked up): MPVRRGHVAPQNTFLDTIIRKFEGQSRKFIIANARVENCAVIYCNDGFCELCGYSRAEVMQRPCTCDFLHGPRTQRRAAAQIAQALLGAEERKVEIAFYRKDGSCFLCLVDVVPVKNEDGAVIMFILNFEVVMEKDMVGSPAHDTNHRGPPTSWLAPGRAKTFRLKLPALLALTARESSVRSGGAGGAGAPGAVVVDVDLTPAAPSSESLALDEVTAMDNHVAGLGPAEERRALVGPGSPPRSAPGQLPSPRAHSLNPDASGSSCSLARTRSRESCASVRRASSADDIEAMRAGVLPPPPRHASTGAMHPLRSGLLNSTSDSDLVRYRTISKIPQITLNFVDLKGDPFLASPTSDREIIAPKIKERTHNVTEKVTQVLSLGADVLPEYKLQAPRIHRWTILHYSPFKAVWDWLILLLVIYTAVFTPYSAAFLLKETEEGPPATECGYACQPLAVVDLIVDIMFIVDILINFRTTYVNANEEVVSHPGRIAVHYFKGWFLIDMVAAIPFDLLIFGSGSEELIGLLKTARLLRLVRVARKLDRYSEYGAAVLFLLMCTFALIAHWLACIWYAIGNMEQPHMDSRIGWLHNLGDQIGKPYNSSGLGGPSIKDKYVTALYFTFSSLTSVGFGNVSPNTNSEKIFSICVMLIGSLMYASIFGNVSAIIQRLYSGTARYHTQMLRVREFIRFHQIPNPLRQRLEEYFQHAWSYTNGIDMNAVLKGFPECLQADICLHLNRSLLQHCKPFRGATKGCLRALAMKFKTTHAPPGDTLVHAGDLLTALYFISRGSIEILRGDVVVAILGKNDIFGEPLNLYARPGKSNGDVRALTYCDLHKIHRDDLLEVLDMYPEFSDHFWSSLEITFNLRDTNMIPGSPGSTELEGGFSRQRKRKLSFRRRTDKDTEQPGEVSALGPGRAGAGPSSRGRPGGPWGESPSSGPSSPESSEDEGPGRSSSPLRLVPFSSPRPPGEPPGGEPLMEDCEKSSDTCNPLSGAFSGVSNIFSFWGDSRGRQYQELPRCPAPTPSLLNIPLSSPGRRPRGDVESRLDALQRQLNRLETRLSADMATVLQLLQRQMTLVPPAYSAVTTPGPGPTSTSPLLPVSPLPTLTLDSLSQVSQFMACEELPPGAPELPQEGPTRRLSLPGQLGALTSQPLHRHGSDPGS
On the technique in general: Block of hERG is tested as a sign of cardiac risk.

Assay [5] deals with Cytochrome P450 3A4 (Homo sapiens) (UniProt P08684). Description: Cytochrome P450 Family 3 Subfamily A Member 4 (CYP3A4) small molecule antagonists: luciferase reporter qHTS assay (AID 1671201). Further: nearly all actives have a fitted effect of over 50% in size. Further: potency means the concentration at half of the fitted maximal effect. Summed up: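 P450-Glo CYP3A4 luminescent assay: compounds preincubated 10 min at room temperature with enzyme and proluciferin substrate, NADPH regeneration added, 1 h room-temperature reaction, stopped with luciferin detection reagent; luminescence read after 20 min. Ketoconazole positive control.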
Cytochrome P450 3A4 (Homo sapiens), sequence (P08684 whole entry, looked up): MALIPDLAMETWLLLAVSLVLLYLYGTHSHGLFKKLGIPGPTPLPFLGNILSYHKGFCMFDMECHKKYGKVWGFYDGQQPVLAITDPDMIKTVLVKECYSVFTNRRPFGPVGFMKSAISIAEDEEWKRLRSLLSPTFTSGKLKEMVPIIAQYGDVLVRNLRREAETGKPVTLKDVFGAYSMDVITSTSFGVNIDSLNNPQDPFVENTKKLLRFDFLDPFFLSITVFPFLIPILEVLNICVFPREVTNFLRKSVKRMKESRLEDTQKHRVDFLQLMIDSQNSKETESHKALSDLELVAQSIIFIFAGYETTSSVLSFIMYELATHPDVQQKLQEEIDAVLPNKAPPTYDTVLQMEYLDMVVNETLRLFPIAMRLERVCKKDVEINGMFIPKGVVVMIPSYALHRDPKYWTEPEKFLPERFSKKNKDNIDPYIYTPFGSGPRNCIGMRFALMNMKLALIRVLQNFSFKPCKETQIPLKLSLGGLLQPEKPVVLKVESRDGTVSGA

The target in assay [6] is Cytochrome P450 2D6 (Homo sapiens) (UniProt P10635). Description: Cytochrome P450 Family 2 Subfamily D Member 6 (CYP2D6) small molecule antagonists: luciferase reporter qHTS assay (AID 1671196). Further: nearly all actives have a fitted effect of over 50% in size. Further: potency means the concentration at half of the fitted maximal effect. Summed up:
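Chemicals tested for interference with CYP2D6 activity; proluciferin substrate, NADPH regeneration, 1 h at room temperature, luminescent detection.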

Cytochrome P450 2D6 (Homo sapiens), sequence (P10635 whole entry, looked up): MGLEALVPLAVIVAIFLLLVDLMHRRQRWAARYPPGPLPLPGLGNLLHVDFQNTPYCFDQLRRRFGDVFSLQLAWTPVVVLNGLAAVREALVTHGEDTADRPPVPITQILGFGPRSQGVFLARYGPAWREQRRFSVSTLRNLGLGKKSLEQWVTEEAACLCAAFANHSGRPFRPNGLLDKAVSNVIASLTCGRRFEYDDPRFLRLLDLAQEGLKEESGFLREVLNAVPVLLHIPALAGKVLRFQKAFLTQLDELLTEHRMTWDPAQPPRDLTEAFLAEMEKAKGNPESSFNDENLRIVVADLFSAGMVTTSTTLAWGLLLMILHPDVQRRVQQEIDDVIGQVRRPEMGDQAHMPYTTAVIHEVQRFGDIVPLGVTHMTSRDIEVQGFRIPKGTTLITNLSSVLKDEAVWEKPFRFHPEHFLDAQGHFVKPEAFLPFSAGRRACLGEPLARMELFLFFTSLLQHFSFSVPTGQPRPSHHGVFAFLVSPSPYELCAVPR
Cytochrome P450 1A2 (Homo sapiens), sequence (P05177 whole entry, looked up): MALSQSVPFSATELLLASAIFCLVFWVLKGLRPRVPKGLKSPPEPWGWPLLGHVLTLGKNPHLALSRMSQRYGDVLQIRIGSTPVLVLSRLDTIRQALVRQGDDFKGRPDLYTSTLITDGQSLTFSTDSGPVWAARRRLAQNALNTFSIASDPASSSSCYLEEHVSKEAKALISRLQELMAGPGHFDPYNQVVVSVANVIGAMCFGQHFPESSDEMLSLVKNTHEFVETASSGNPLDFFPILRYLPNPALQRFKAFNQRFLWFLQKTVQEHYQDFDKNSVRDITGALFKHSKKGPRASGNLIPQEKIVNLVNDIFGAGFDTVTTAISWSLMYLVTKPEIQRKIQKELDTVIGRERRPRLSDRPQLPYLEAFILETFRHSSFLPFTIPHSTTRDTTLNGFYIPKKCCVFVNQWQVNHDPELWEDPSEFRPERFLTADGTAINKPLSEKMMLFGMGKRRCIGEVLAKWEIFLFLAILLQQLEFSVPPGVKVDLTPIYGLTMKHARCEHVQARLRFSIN

In the case of `CCCCCC(=O)O`, the Potency in assay [1] was 71.1 µM (active) and inactive. Further, the Potency result in assay [2], in assay [3], in assay [4] and in assay [5] was “inactive” each time.

With `C=CCc1ccc(OC)c(OC)c1`, the Potency entry in assay [6], in assay [1], in assay [4] and in assay [5] was “inactive” each time. In assay [3], the Potency is 18 µM (active) and 22.4 µM (active).

In the case of `CCO[Si](CCCN)(OCC)OCC`, the Potency entry in assay [6], in assay [1], in assay [2], in assay [3], in assay [4] and in assay [5] was “inactive” each time.

`O=C(O)/C=C/C(=O)O`: the Potency in assay [6] was 37.6 µM (active) and inactive. Besides, the Potency entry in assay [1], in assay [2], in assay [3], in assay [4] and in assay [5] was “inactive” in each case.

On to `CC(C)(C)c1cc(Cc2cc(C(C)(C)C)c(O)c(C(C)(C)C)c2)cc(C(C)(C)C)c1O`, for which the Potency result in assay [6], in assay [1], in assay [2], in assay [4] and in assay [5] was “inactive” throughout. Further, the Potency result in assay [3] was “inactive and 71 µM (active)”.

For `Cc1ccc(C(C)C)c(O)c1`, the Potency entry in assay [6], in assay [4] and in assay [5] was “inactive” throughout. For the same molecule, the Potency in assay [1] was 71 µM (active) and 34.7 µM (active); in assay [3], 31.7 µM (active) and 15.5 µM (active).

As to `NCCNCCN`, the Potency result in assay [1], in assay [2], in assay [4] and in assay [5] was “inactive” in each case. In addition, the Potency in assay [3] is 71.2 µM (active) and inactive.

Turning to `CN1C(=O)CC[C@H]1c1cccnc1`, the Potency entry in assay [1], in assay [2], in assay [3] and in assay [4] was “inactive” each time.

Consider `COc1ccc(OC)cc1`, for which the Potency result in assay [6], in assay [2], in assay [4] and in assay [5] was “inactive” throughout. Moreover, the Potency in assay [1] is 40.7 µM (active) and inactive.

For `COCCOC(=O)c1ccccc1C(=O)OCCOC`, the Potency result in assay [6], in assay [4] and in assay [5] was “inactive” each time. Also, the Potency in assay [1] was 22.6 µM (active) and 25.2 µM (active); in assay [3] it was 22.6 µM (active) and 35.6 µM (active).

Consider `O=[N+]([O-])c1ccc2nc[nH]c2c1`, for which the Potency entry in assay [6], in assay [1], in assay [4] and in assay [5] was “inactive” throughout. For the same molecule, the Potency in assay [3] is 36.3 µM (active) and 39.9 µM (active).

Turning to `CC(C)OC(=O)COc1ccc(Cl)cc1Cl`, the Potency was 11.1 µM (active) and 50.2 µM (active) in assay [1]; 35 µM (active) and 35.6 µM (active) in assay [2]; 6.23 µM (active) and 63.3 µM (active) in assay [3]. Besides, the Potency entry in assay [4] and in assay [5] was “inactive” in each case.

As to `CC1(C)CC(N)CC(C)(CN)C1` (stereo not drawn), the Potency entry in assay [1], in assay [2], in assay [3] and in assay [4] was “inactive” each time. Also, the Potency in assay [5] was 5.73 µM (active) and 4.48 µM (active).

Consider `CCCCCCC=O`, for which the Potency result is “inactive and 17.8 µM (active)” in assay [6]; 40.8 µM (active) and 39.9 µM (active) in assay [1]. For the same molecule, the Potency result in assay [3], in assay [4] and in assay [5] was “inactive” each time.

`O=C(O)c1ccccc1C(=O)O`: the Potency entry in assay [6], in assay [2], in assay [4] and in assay [5] was “inactive” each time. Also, the Potency in assay [1] was 41.2 µM (active) and 82.1 µM (active).

Consider `c1ccc(Oc2ccccc2)cc1`, for which the Potency result in assay [1], in assay [2], in assay [3], in assay [4] and in assay [5] was “inactive” in each case.

Regarding `Cc1ccc(S(=O)(=O)N=C=O)cc1`, the Potency entry in assay [1], in assay [2], in assay [3], in assay [4] and in assay [5] was “inactive” throughout.

For `N[C@H](Cc1c[nH]c2ccccc12)C(=O)O`, the Potency entry in assay [6], in assay [1], in assay [2], in assay [4] and in assay [5] was “inactive” each time.

In the case of `C[C@]12CCC(=O)C=C1CC[C@@H]1[C@@H]2[C@@H](O)C[C@@]2(C)[C@H]1CC[C@]2(O)C(=O)CO`, the Potency result in assay [6], in assay [1], in assay [2] and in assay [4] was “inactive” in each case.

`CN(C)CCOC(=O)COc1ccc(Cl)cc1`: the Potency in assay [6] was 35.5 µM (active) and 30.9 µM (active). Besides, the Potency result in assay [2], in assay [4] and in assay [5] was “inactive” throughout.

`Nc1ccc(Cl)c(N)c1`: the Potency entry in assay [6] and in assay [4] was “inactive” in each case. Besides, the Potency is 11.3 µM (active) and 20 µM (active) in assay [1]; 40 µM (active) and 35.6 µM (active) in assay [3]; 11.3 µM (active) and 31.7 µM (active) in assay [5].

Consider `O=S(=O)(O)c1ccc(N=Nc2c(O)ccc3cc(S(=O)(=O)O)ccc23)cc1`, for which the Potency in assay [6] is 31.8 µM (active); in assay [1], 71.3 µM (active); in assay [3], 40.1 µM (active). In addition, the Potency result in assay [4] and in assay [5] was “inactive” throughout.

Take `C=CC(=O)OCCC(=O)O`: the Potency in assay [6] was 23.2 µM (active) and inactive; in assay [1] it was 104 µM (active) and inactive. Further, the Potency entry in assay [2], in assay [4] and in assay [5] was “inactive” throughout.

In the case of `C[Si]1(C)O[Si](C)(C)O[Si](C)(C)O[Si](C)(C)O1`, the Potency result in assay [1], in assay [2], in assay [3], in assay [4] and in assay [5] was “inactive” each time.

Turning to `C=Cc1ccc(C)cc1`, the Potency entry in assay [1], in assay [2], in assay [3], in assay [4] and in assay [5] was “inactive” in each case.

`Clc1ccccn1`: the Potency result in assay [1], in assay [2], in assay [3], in assay [4] and in assay [5] was “inactive” each time.

In the case of `COc1cc(OC)c(C(=O)CCCN2CCCC2)c(OC)c1`, the Potency result in assay [1], in assay [3] and in assay [4] was “inactive” each time.

As for `O=C1CCCC1`, the Potency result in assay [1], in assay [2], in assay [3], in assay [4] and in assay [5] was “inactive” throughout.

Consider `COc1ccccc1OCC(O)CO` (stereo not drawn), for which, in assay [4], the Potency entry was “inactive”.

Take `CC(CCO)CC(C)(C)C` (stereo not drawn): the Potency result in assay [1] is “inactive and 79.6 µM (active)”. The Potency result in assay [3], in assay [4] and in assay [5] was “inactive” in each case.
